Data reported in article PMC12529666, “Dysregulation of AGO2-miRNA dynamics underlies the AGO2-associated Lessel–Kreienkamp syndrome”.

B1: GTACTTTG (ssRNA)
RNA 1: GAGUUCUACAGUCCGACGAUCCCAACGUACUUUGCACCUGGAAUUCUCGGGUGCCAA
RNA 2: UGGAGUGUGACAAUGGUGUUUG
DNA 1: GATCGTCGGACTGTAGAACTC
DNA 2: TTGGCACCCGAGAATTCCA
modifications: constant regions annealed to DNA blockers; guide miR-122 5' phosphate
B2: GCGCTCTG (ssRNA)
RNA 1: GAGUUCUACAGUCCGACGAUCCCAACGCGCUCUGCACCUGGAAUUCUCGGGUGCCAA
RNA 2: UGGAGUGUGACAAUGGUGUUUG
DNA 1: GATCGTCGGACTGTAGAACTC
DNA 2: TTGGCACCCGAGAATTCCA
modifications: constant regions annealed to DNA blockers; guide miR-122 5' phosphate
B3: GTGCTTTA (ssRNA)
RNA 1: GAGUUCUACAGUCCGACGAUCCCAACGUGCUUUACACCUGGAAUUCUCGGGUGCCAA
RNA 2: UGGAGUGUGACAAUGGUGUUUG
DNA 1: GATCGTCGGACTGTAGAACTC
DNA 2: TTGGCACCCGAGAATTCCA
modifications: constant regions annealed to DNA blockers; guide miR-122 5' phosphate
B4: GTGCCCCG (ssRNA)
RNA 1: GAGUUCUACAGUCCGACGAUCCCAACGUGCCCCGCACCUGGAAUUCUCGGGUGCCAA
RNA 2: UGGAGUGUGACAAUGGUGUUUG
DNA 1: GATCGTCGGACTGTAGAACTC
DNA 2: TTGGCACCCGAGAATTCCA
modifications: constant regions annealed to DNA blockers; guide miR-122 5' phosphate
B5: GTGCCTCG (ssRNA)
RNA 1: GAGUUCUACAGUCCGACGAUCCCAACGUGCCUCGCACCUGGAAUUCUCGGGUGCCAA
RNA 2: UGGAGUGUGACAAUGGUGUUUG
DNA 1: GATCGTCGGACTGTAGAACTC
DNA 2: TTGGCACCCGAGAATTCCA
modifications: constant regions annealed to DNA blockers; guide miR-122 5' phosphate
B6: GTATTCTG (ssRNA)
RNA 1: GAGUUCUACAGUCCGACGAUCCCAACGUAUUCUGCACCUGGAAUUCUCGGGUGCCAA
RNA 2: UGGAGUGUGACAAUGGUGUUUG
DNA 1: GATCGTCGGACTGTAGAACTC
DNA 2: TTGGCACCCGAGAATTCCA
modifications: constant regions annealed to DNA blockers; guide miR-122 5' phosphate
B7: GCGTCCTG (ssRNA)
RNA 1: GAGUUCUACAGUCCGACGAUCCCAACGCGUCCUGCACCUGGAAUUCUCGGGUGCCAA
RNA 2: UGGAGUGUGACAAUGGUGUUUG
DNA 1: GATCGTCGGACTGTAGAACTC
DNA 2: TTGGCACCCGAGAATTCCA
modifications: constant regions annealed to DNA blockers; guide miR-122 5' phosphate
B8: ATGCTCTA (ssRNA)
RNA 1: GAGUUCUACAGUCCGACGAUCCCAACAUGCUCUACACCUGGAAUUCUCGGGUGCCAA
RNA 2: UGGAGUGUGACAAUGGUGUUUG
DNA 1: GATCGTCGGACTGTAGAACTC
DNA 2: TTGGCACCCGAGAATTCCA
modifications: constant regions annealed to DNA blockers; guide miR-122 5' phosphate
B9: GCGTCCCG (ssRNA)
RNA 1: GAGUUCUACAGUCCGACGAUCCCAACGCGUCCCGCACCUGGAAUUCUCGGGUGCCAA
RNA 2: UGGAGUGUGACAAUGGUGUUUG
DNA 1: GATCGTCGGACTGTAGAACTC
DNA 2: TTGGCACCCGAGAATTCCA
modifications: constant regions annealed to DNA blockers; guide miR-122 5' phosphate
B10: GTACCTCG (ssRNA)
RNA 1: GAGUUCUACAGUCCGACGAUCCCAACGUACCUCGCACCUGGAAUUCUCGGGUGCCAA
RNA 2: UGGAGUGUGACAAUGGUGUUUG
DNA 1: GATCGTCGGACTGTAGAACTC
DNA 2: TTGGCACCCGAGAATTCCA
modifications: constant regions annealed to DNA blockers; guide miR-122 5' phosphate
B11: ACACCTCG (ssRNA)
RNA 1: GAGUUCUACAGUCCGACGAUCCCAACACACCUCGCACCUGGAAUUCUCGGGUGCCAA
RNA 2: UGGAGUGUGACAAUGGUGUUUG
DNA 1: GATCGTCGGACTGTAGAACTC
DNA 2: TTGGCACCCGAGAATTCCA
modifications: constant regions annealed to DNA blockers; guide miR-122 5' phosphate
B12: ACACTTCG (ssRNA)
RNA 1: GAGUUCUACAGUCCGACGAUCCCAACACACUUCGCACCUGGAAUUCUCGGGUGCCAA
RNA 2: UGGAGUGUGACAAUGGUGUUUG
DNA 1: GATCGTCGGACTGTAGAACTC
DNA 2: TTGGCACCCGAGAATTCCA
modifications: constant regions annealed to DNA blockers; guide miR-122 5' phosphate

Each binder was assayed against AGO2 L192P (Homo sapiens, UniProt Q9UKV8 1-859, L192P;S387D;S824A;S828D;S831D;S834A) (assay: RNA Bind-n-Seq (nitrocellulose filter binding and sequencing); miR-122 guide loaded in AGO2; 60 min incubation; 30 mM Tris pH 8.0, 100 mM potassium acetate, 2 mM magnesium acetate, 0.5 mM TCEP, 0.005% NP-40, 0.01 mg/ml yeast tRNA; 3 nM AGO2-miR-122, 100 nM RNA library; 60; high values mean tight binding). Conditions: protein: recombinant; tags: His6 (N-terminal, pFastBac HTA).
Chain of AGO2 L192P (Q9UKV8 whole entry L192P/S387D/S824A/S828D/S831D/S834A): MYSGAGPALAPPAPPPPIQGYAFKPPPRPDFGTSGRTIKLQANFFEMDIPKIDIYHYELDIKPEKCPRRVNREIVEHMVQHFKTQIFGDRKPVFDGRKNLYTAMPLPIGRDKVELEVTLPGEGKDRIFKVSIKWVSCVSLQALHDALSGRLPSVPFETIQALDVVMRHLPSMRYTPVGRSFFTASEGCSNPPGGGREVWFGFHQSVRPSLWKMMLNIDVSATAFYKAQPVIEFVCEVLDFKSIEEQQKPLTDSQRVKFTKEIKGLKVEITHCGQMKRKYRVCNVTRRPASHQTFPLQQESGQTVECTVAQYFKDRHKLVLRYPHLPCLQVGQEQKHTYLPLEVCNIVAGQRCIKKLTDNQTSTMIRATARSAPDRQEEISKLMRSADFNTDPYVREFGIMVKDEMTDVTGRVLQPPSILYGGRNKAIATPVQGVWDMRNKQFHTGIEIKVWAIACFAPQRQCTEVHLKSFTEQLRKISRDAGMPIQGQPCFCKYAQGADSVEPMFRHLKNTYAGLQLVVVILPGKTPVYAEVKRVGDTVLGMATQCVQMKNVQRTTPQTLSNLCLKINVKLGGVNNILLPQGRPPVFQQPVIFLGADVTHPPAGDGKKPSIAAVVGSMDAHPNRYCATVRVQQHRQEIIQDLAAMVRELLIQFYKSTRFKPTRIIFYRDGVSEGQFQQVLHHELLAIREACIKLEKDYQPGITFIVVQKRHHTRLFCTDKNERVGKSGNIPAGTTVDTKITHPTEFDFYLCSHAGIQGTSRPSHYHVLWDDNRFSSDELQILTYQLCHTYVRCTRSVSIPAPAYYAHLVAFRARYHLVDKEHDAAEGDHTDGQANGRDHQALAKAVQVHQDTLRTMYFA
In short: (§1)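 Fold enrichment is each target's read fraction divided by its read fraction in the input library. Sf9 insect cells expressed His-tagged AGO2 from baculovirus; the protein was loaded with a synthetic guide RNA and purified by Ni-NTA and a biotinylated capture oligo. The bound RNA was extracted, reverse-transcribed, barcode-amplified and sequenced on Illumina.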

Binder | binding signal
B1 | 0.365 fold enrichment over input
B2 | 0.371 fold enrichment over input
B3 | 0.489 fold enrichment over input
B4 | 0.406 fold enrichment over input
B5 | 0.431 fold enrichment over input
B6 | 0.39 fold enrichment over input
B7 | 0.38 fold enrichment over input
B8 | 0.443 fold enrichment over input
B9 | 0.366 fold enrichment over input
B10 | 0.347 fold enrichment over input
B11 | 0.412 fold enrichment over input
B12 | 0.433 fold enrichment over input

Each binder was assayed against AGO2 A367P (Homo sapiens, UniProt Q9UKV8 1-859, A367P;S387D;S824A;S828D;S831D;S834A) in the same assay as above. Conditions: protein: recombinant; tags: His6 (N-terminal, pFastBac HTA).
Chain of AGO2 A367P (Q9UKV8 whole entry A367P/S387D/S824A/S828D/S831D/S834A): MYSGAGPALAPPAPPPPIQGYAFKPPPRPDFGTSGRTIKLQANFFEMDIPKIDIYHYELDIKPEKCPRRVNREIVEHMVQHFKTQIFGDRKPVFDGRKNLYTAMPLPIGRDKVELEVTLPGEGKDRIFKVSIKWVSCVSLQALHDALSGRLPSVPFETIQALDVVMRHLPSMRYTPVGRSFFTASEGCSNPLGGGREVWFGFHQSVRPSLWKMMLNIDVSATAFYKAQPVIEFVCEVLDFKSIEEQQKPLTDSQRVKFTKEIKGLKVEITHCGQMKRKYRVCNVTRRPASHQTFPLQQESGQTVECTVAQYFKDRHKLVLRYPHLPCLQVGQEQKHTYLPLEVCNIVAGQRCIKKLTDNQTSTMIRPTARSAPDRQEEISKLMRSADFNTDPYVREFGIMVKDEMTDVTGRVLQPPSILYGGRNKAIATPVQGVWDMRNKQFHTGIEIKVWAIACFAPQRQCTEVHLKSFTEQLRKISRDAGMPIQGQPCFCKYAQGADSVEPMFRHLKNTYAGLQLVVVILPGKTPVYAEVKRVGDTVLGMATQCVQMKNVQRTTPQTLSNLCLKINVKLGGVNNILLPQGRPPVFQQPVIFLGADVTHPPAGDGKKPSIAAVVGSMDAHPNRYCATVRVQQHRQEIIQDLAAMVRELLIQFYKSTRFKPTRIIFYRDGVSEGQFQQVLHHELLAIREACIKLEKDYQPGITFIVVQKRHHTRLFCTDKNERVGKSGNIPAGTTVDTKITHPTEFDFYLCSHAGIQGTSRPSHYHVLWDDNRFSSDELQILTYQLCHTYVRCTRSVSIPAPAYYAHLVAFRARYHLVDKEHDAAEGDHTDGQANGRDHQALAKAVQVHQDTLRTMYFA
In short: as §1

Binder | binding signal
B1 | 0.121 fold enrichment over input
B2 | 0.163 fold enrichment over input
B3 | 0.185 fold enrichment over input
B4 | 0.159 fold enrichment over input
B5 | 0.162 fold enrichment over input
B6 | 0.139 fold enrichment over input
B7 | 0.156 fold enrichment over input
B8 | 0.171 fold enrichment over input
B9 | 0.15 fold enrichment over input
B10 | 0.125 fold enrichment over input
B11 | 0.179 fold enrichment over input
B12 | 0.201 fold enrichment over input

These binders were tested against AGO2 T357M (Homo sapiens, UniProt Q9UKV8 1-859, T357M;S387D;S824A;S828D;S831D;S834A) in the same assay as above. Conditions: protein: recombinant; tags: His6 (N-terminal, pFastBac HTA).
Chain of AGO2 T357M (Q9UKV8 whole entry T357M/S387D/S824A/S828D/S831D/S834A): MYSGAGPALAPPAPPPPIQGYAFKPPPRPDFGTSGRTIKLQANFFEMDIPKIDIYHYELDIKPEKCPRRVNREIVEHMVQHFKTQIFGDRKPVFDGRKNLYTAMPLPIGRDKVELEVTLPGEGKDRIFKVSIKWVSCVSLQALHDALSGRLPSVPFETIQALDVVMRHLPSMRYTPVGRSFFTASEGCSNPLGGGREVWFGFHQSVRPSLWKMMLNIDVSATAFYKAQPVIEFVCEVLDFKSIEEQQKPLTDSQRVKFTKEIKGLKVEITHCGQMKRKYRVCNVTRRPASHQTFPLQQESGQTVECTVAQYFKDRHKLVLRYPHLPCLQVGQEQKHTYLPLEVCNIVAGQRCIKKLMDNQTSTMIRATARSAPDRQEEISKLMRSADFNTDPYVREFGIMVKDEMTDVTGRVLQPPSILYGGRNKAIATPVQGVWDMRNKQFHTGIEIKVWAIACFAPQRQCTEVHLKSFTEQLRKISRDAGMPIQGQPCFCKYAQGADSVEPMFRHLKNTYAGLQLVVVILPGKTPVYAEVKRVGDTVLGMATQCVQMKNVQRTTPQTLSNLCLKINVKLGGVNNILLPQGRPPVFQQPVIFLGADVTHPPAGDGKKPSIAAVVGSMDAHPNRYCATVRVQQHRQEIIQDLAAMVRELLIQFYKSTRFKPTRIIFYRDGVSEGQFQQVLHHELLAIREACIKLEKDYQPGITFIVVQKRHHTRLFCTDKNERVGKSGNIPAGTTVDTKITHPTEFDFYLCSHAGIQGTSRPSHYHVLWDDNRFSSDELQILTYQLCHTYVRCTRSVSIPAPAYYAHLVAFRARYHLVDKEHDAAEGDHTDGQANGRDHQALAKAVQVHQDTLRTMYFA
In short: as §1

Binder | binding signal
B1 | 0.46 fold enrichment over input
B2 | 0.565 fold enrichment over input
B3 | 0.644 fold enrichment over input
B4 | 0.568 fold enrichment over input
B5 | 0.57 fold enrichment over input
B6 | 0.506 fold enrichment over input
B7 | 0.56 fold enrichment over input
B8 | 0.526 fold enrichment over input
B9 | 0.539 fold enrichment over input
B10 | 0.419 fold enrichment over input
B11 | 0.471 fold enrichment over input
B12 | 0.541 fold enrichment over input

Each binder was assayed against AGO2 F182del (Homo sapiens, UniProt Q9UKV8 1-859, S387D;S824A;S828D;S831D;S834A;del182-182) in the same assay as above. Conditions: protein: recombinant; tags: His6 (N-terminal, pFastBac HTA).
Chain of AGO2 F182del (Q9UKV8 other isoform, or with tags, fused parts or gaps S387D;S824A;S828D;S831D;S834A;del182-182): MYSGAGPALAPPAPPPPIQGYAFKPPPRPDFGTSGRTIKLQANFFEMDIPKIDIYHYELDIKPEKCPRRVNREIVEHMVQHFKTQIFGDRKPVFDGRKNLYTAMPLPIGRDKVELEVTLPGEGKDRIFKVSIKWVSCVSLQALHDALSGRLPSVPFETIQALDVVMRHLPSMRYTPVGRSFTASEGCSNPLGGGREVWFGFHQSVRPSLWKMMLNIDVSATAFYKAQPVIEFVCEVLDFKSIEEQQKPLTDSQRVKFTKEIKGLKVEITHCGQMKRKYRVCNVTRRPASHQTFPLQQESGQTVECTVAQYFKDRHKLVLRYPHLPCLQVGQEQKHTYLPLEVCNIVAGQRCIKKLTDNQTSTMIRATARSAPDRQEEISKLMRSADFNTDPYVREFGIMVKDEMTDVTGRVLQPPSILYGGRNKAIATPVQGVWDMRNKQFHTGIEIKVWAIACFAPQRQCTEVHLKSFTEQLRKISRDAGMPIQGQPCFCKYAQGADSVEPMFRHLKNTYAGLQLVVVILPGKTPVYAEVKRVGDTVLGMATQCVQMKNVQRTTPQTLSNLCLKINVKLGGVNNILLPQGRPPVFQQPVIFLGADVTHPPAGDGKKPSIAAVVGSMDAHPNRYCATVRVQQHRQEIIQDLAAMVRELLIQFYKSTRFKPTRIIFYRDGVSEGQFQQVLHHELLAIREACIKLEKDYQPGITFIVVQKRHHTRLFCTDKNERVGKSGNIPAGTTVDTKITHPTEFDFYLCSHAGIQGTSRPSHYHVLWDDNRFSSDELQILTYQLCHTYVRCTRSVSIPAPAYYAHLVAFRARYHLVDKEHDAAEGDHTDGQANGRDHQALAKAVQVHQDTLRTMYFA
In short: as §1

Binder | binding signal
B11 | 0.256 fold enrichment over input
B12 | 0.152 fold enrichment over input
